Experimental data from PubChem BioAssay (Tox21).
A number with no mark means an inactive call. Records with an inconclusive call do not appear. A call without a number means that no potency is given here. Calls of active or inactive are those of the source. Unless noted, the call rests on the fitted dose curve.

Tests used:
[1] = Nuclear factor erythroid 2-related factor 2/antioxidant responsive element (Nrf2/ARE) small molecule agonists: qHTS cell viability counter screen in human keratinocytes (AID 1919968; active means well fitted curve in the direction sought with a large enough effect in the repeat runs; an effect the other way counts as inactive or inconclusive; further: nearly all actives have a fitted effect of over 55% in size; further: potency means the concentration at half of the fitted maximal effect)
Summary of the method: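 HaCaT ARE reporter line, 1,500 cells/well; 5 h settle, 37 C/5% CO2; cpd in DMSO pinned; 23 h exposure; CellTiter-Fluor, 1 h; fluorescence.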

[2] = Nuclear factor erythroid 2-related factor 2/antioxidant responsive element (Nrf2/ARE) small molecule agonists: luciferase reporter gene qHTS assay in human keratinocytes (AID 1919969); further: nearly all actives have a fitted effect of over 35% in size
[3] = biological target: Gonadotropin-releasing hormone receptor (Homo sapiens) (UniProt P30968); experiment: Human gonadotropin-releasing hormone receptor (GnRHR) small molecule agonists, calcium flux assay in GnRHR-HEK293 cells (AID 1920063); further: nearly all actives have a fitted effect of over 35% in size
Chain of Gonadotropin-releasing hormone receptor (Homo sapiens) (P30968 whole entry, looked up): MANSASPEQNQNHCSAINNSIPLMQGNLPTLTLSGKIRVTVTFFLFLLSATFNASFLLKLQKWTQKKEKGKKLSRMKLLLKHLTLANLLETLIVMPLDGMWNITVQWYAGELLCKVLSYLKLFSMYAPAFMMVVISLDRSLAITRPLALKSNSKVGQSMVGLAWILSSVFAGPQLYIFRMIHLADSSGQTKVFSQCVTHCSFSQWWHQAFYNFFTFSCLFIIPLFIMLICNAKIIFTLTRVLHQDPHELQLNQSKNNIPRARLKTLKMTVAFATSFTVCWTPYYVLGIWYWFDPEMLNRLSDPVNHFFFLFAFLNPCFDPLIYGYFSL
Summary of the method: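 GnRHR-HEK293, 1500 cells/well, 18 h 37 C/5% CO2; Ca dye 1 h 37 C; cpd pinned (DMSO), agonist mode; kinetic FL 480/540, 3 min, 1 s reads; 15 conc, n=3.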

[4] = biological target: KiSS-1 receptor (Homo sapiens) (UniProt Q969F8); experiment: Human kisspeptin (KISS1R) small molecule agonists, calcium flux assay in KISS1R-HEK293 cells (AID 1920064; active means well fitted curve in the direction sought with a large enough effect in the repeat runs; an effect the other way counts as inactive or inconclusive)
Chain of KiSS-1 receptor (Homo sapiens) (Q969F8 whole entry, looked up): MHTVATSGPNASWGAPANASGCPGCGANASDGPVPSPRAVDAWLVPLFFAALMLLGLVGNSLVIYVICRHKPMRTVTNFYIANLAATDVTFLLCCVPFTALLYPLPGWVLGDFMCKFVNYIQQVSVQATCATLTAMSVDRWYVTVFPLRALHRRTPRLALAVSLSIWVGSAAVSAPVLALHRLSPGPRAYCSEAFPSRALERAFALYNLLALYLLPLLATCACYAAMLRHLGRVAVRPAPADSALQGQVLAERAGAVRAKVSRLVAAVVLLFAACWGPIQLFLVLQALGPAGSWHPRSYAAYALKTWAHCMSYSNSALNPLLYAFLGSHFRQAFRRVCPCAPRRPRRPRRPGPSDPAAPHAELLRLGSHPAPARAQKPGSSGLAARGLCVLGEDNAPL
Summary of the method: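 Stable human KISS1R HEK293 line; 18 h plating, 37 C/5% CO2; calcium dye 1 h 37 C; compound pin transfer; kinetic fluorescence Ex/Em 480/540, 3 min.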

[5] = G protein-coupled receptor (GPCR) small molecule agonists, calcium flux assay: HEK293 wild type cell line counter screen (AID 1920065)
Summary of the method: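 Kinetic fluorescence at Ex/Em 480/540, recorded every second over 3 min, served as the read-out after compound addition. Each compound was tested at 15 concentrations in triplicate on cells pre-loaded with calcium dye for 1 h.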

[6] = p53 small molecule agonists, cell-based qHTS assay with human liver microsomes (AID 1963577);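 further: p53 response element beta-lactamase reporter cells with liver microsomes plus NADPH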
Summary of the method: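 In this qHTS, p53 response-element beta-lactamase cells receive test compound together with a microsome/NADPH activating system (0.5 mg/mL final each) and are incubated 16 h at 37 C before LiveBLAzer fluorescence detection.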

[7] = p53 small molecule agonists, cell-based qHTS assay with rat liver microsomes (AID 1963578)
Summary of the method: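 Agonist mode in p53RE-bla reporter cells, with compounds co-incubated 16 h at 37 C alongside 0.5 mg/mL rat liver microsomes and 0.5 mg/mL NADPH (final), followed by a 2 h LiveBLAzer detection step.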

[8] = p53 small molecule agonists, cell-based qHTS assay with human liver microsomes: qHTS cell viability counter screen (AID 1963579); further: nearly all actives have a fitted effect of over 45% in size
Summary of the method: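 Metabolically activated exposure: compounds, human liver microsomes and NADPH (0.5 mg/mL final apiece) were added to p53RE-bla cells seeded 5 h earlier, left 16 h at 37 C, and then assessed for viability by CellTiter-Glo luminescence.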

[9] = p53 small molecule agonists, cell-based qHTS assay with rat liver microsomes: qHTS cell viability counter screen (AID 1963580); further: nearly all actives have a fitted effect of over 45% in size
Summary of the method: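 In HCT-116 cells carrying a p53 response element-bla reporter, compounds were metabolically activated in situ by rat liver microsomes with NADPH over 16 h. Cell ATP content then served as the cytotoxicity measure.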

[10] = p53 small molecule agonists, cell-based qHTS assay: qHTS cell viability counter screen (AID 1963581); further: nearly all actives have a fitted effect of over 45% in size
Summary of the method: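 HCT-116 p53RE-bla cells, 4,000/well, plated 5 h before compound pin transfer; 16 h at 37 C; bla substrate 2 h RT; then CellTiter-Glo, 30 min RT, luminescence.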

[11] = biological target: 5-hydroxytryptamine receptor 2A (Homo sapiens) (UniProt P28223); experiment: 5-hydroxytryptamine receptor 2A (HTR2A) small molecule antagonists, cell-based qHTS assay (AID 1963586); further: nearly all actives have a fitted effect of over 45% in size
Chain of 5-hydroxytryptamine receptor 2A (Homo sapiens) (P28223 whole entry, looked up): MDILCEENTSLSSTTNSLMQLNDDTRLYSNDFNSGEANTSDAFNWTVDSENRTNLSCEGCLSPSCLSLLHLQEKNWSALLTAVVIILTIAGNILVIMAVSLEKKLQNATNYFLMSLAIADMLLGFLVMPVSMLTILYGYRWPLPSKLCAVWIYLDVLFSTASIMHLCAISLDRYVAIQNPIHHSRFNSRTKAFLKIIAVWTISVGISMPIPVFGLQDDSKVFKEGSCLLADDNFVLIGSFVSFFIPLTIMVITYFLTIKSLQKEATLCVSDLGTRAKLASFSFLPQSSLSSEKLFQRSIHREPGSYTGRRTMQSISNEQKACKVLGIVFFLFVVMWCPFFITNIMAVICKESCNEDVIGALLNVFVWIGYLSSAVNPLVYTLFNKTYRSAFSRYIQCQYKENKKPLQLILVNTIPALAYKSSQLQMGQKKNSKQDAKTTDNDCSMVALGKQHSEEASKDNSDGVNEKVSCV
Summary of the method: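 Antagonist-mode intracellular calcium assay: DOI (4 nM) added after 5 min compound pre-incubation at room temperature to dye-loaded HTR2A-CHO cells. Fluorescence followed for 3 min, sampled every second.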

[12] = biological target: Muscarinic acetylcholine receptor M1 (Homo sapiens) (UniProt P11229); experiment: Cholinergic receptor muscarinic 1 (CHRM1) small molecule antagonists, cell-based qHTS assay (AID 1963588); further: nearly all actives have a fitted effect of over 40% in size; further: potency means the concentration at half of the fitted maximal effect
Chain of Muscarinic acetylcholine receptor M1 (Homo sapiens) (P11229 whole entry, looked up): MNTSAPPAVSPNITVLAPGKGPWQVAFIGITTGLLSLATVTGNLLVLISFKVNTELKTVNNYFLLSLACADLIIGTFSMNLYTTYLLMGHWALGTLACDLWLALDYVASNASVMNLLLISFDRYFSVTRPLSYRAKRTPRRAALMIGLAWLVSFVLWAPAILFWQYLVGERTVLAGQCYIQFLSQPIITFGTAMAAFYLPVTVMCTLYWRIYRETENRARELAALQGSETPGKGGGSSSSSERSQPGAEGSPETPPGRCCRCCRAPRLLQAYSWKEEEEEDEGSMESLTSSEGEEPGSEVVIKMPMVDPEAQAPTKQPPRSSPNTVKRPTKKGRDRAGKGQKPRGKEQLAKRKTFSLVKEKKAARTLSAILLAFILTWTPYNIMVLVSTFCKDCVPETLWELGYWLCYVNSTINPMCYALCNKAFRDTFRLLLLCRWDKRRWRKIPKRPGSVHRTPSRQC
Summary of the method: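 CHRM1-CHO calcium-flux assay, antagonist mode. Cells were seeded 18 h, dye-loaded 1 h at 37 C and given compound for 5 min at RT, then acetylcholine was added at 50nM. FDSS fluorescence was read 3 min; 15 concentrations, three runs.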

[13] = biological target: Muscarinic acetylcholine receptor M1 (Homo sapiens) (UniProt P11229); experiment: Cholinergic receptor muscarinic 1 (CHRM1) small molecule agonists, cell-based qHTS assay (AID 1963589); further: nearly all actives have a fitted effect of over 35% in size
Summary of the method: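 Human M1 in stable CHO line; 18 h plating, 1 h dye load 37 C; cpd added (agonist mode); Ca2+ fluorescence kinetic read, 1 s intervals; 15 conc, 3 runs.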

[14] = biological target: Beta-2 adrenergic receptor (Homo sapiens) (UniProt P07550); experiment: Adrenergic beta2 receptor (ADRB2) small molecule antagonists, cell-based qHTS assay (AID 1963592); further: series mostly up to about 92 µM; nearly all actives have a fitted effect of over 50% in size
Chain of Beta-2 adrenergic receptor (Homo sapiens) (P07550 whole entry, looked up): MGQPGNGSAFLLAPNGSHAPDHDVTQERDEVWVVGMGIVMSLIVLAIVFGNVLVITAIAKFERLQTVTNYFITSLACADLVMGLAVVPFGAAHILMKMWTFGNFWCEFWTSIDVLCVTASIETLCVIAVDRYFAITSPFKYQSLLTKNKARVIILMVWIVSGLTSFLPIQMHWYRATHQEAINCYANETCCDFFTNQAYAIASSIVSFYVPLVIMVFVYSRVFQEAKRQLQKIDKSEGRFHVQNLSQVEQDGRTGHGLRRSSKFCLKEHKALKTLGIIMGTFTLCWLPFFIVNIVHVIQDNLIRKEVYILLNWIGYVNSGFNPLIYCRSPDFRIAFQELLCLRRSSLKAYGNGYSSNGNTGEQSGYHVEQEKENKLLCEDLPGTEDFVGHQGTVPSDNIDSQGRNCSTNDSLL
Summary of the method: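 Cells (CHO, stable ADRB2 overexpression) incubated 18-20hr at 37C; compounds added from DMSO; agonist mix (1nM isoproterenol, 100uM IBMX, 25uM Ro-20-1724) added; 0.5hr RT; d2-cAMP and anti-cAMP-cryptate added; 1hr RT; 665/615 nm read.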

[15] = biological target: D(2) dopamine receptor (Homo sapiens) (UniProt P14416); experiment: Dopamine D2 receptor (DRD2) small molecule agonists, cell-based qHTS assay (AID 1963594); further: nearly all actives have a fitted effect of over 35% in size
Chain of D(2) dopamine receptor (Homo sapiens) (P14416 whole entry, looked up): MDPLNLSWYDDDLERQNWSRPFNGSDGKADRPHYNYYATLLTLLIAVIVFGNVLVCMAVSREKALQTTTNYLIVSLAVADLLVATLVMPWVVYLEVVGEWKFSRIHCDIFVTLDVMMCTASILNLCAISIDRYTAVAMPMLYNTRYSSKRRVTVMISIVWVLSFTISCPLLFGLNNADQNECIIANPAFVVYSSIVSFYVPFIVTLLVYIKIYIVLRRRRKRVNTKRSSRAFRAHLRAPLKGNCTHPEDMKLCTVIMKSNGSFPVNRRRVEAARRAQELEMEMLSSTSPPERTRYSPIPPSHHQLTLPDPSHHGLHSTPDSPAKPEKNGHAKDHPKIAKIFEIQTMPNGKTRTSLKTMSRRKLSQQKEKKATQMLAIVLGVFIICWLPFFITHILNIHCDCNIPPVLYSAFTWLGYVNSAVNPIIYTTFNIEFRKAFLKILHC
Summary of the method: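 HEK293 cells stably expressing DRD2 were cultured 24 h at 37 C, then given Ro20-1724 (0.1 mM final) and compounds for 10 min at room temperature. NKH477 (200nM) was then added for 30 min. cAMP was read by HTRF.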

[16] = cAMP Responsive Elements (CRE) small molecule agonists, cell-based qHTS assay (AID 1963590)
Summary of the method: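 HEK 293T CRE-bla, 2,000 cells/well, 18 h preincubation 37 C/5% CO2; cpds (DMSO) pinned, 3 h; LiveBLAzer B/G FRET substrate, 2 h RT.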

[17] = cAMP Responsive Elements (CRE) small molecule antagonists, cell-based qHTS assay (AID 1963591; active means well fitted inhibition curve with a large enough effect in the signal ratio in the repeat runs, not every such curve was filed as active; the % refers to the signal ratio)
Summary of the method: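 Beta-lactamase reporter read by FRET substrate (LiveBLAzer B/G) after 2 h at room temperature. CRE-bla HEK293T cells had received compound plus 0.25 uM (final) NKH477 for 3 h at 37 °C.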

[18] = biological target: D(2) dopamine receptor (Homo sapiens) (UniProt P14416); experiment: Dopamine D2 receptor (DRD2) small molecule antagonists, cell-based qHTS assay (AID 1963595; active means well fitted inhibition curve with a large enough effect in the signal ratio in the repeat runs, with a control signal flat; the % refers to the signal ratio)
Summary of the method: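 Cells were plated and grown for 24 h at 37 °C. Ro20-1724 (0.1 mM final) went in first, then compound for 10 min. NKH477 (200 nM) with quinpirole (12 nM) followed for 30 min at RT, then HTRF detection reagents for 1 h.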

[19] = p53 small molecule agonists, cell-based qHTS assay (AID 1963582; active means well fitted activation curve with a large enough effect in the signal ratio in the repeat runs, not every such curve was filed as active; the % refers to the signal ratio)
Summary of the method: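 Reporter line: p53RE-bla. Pre-incubation 5 h, 37 C, 5% CO2; compound (DMSO, pin tool) 16 h, 37 C; B/G FRET substrate 2 h RT; fluorescence intensity read.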

[20] = biological target: 5-hydroxytryptamine receptor 2A (Homo sapiens) (UniProt P28223); experiment: 5-hydroxytryptamine receptor 2A (HTR2A) small molecule agonists, cell-based qHTS assay (AID 1963587); further: nearly all actives have a fitted effect of over 30% in size
Summary of the method: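 HTR2A-CHO cells, plated 18 h at 37 C/5% CO2, dye-loaded 1 h at 37 C; compounds in DMSO added by pin tool (agonist mode). Intracellular calcium flux read as kinetic fluorescence on FDSS over 2 min at 1 s intervals.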

Compound | Potency [1] | Potency [2] | Potency [3] | Potency [4] | Potency [5] | Potency [6] | Potency [7] | Potency [8] | Potency [9] | Potency [10] | Potency [11] | Potency [12] | Potency [13] | Potency [14] | Potency [15] | Potency [16] | Potency [17] | Potency [18] | Potency [19] | Potency [20]
c1ccc2c(c1)Sc1ccccc1N2CC1CN2CCC1CC2 (centres undefined) | 33.5 µM (active) | inactive | inactive | inactive | inactive | inactive | inactive | inactive | inactive | inactive | inactive | inactive | inactive | inactive | inactive |  |  |  |  | 
CN1C(=O)CN=C(c2ccccc2)c2cc([N+](=O)[O-])ccc21 | inactive | inactive | inactive | inactive | inactive | inactive | inactive | inactive | inactive | inactive |  |  |  | inactive | inactive | inactive | inactive | inactive |  | 
CCN(CCO)CCn1c(Cc2ccccc2)nc2c1c(=O)n(C)c(=O)n2C | inactive | inactive | inactive | inactive | inactive | inactive | inactive | inactive | inactive |  | inactive | inactive | inactive | inactive | inactive | inactive |  |  | inactive | inactive
CCc1ccc(C(=O)NN(C(=O)c2cc(C)cc(C)c2)C(C)(C)C)cc1 | inactive | inactive | inactive | inactive | inactive | inactive | inactive | inactive | inactive | inactive | inactive | 2.98 µM (active) | inactive | inactive | inactive |  |  | inactive |  | inactive
